{"source": "PubChem BioAssay (EPA / NIEHS)", "note": "Active and inactive are the calls of the source. Rule for the calls: active = hit-call score of the fitted dose curve at least 0.9, where 1 is the maximum; inactive = score below 0.9.", "data": [{"tested_on": "not listed separately", "experiment": "ATG_CRE_CIS: Attagene CIS-FACTORIAL HepG2 Assay for human cAMP Responsive Element (CRE) binding protein 3 (AID 2282926)", "conditions": "HepG2 CRE cis-reporter, Attagene multiplexed mRNA; actives raise or lower the signal", "summary_of_the_method": "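Endogenous transcription factor activity read via CRE-regulated reporter transcripts in transfected HepG2 cells. After 24 h exposure, RNA was reverse-transcribed, amplified, fluorescently labelled and sized by capillary electrophoresis; gain or loss fitted against DMSO.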", "values": [{"smiles": "CC(C)(c1ccccc1)c1ccc(Nc2ccc(C(C)(C)c3ccccc3)cc2)cc1", "outcome": "inactive"}, {"smiles": "c1ccc2cnccc2c1", "outcome": "inactive"}, {"smiles": "CCC(C)N", "note": "(stereo unspecified)", "outcome": "inactive"}, {"smiles": "CCCCC(C=O)CC", "note": "(stereo unspecified)", "outcome": "inactive"}, {"smiles": "[Cl][Eu]([Cl])[Cl]", "outcome": "inactive"}, {"smiles": "O=C1CCCCC1C1CCCCC1", "note": "(stereo unspecified)", "outcome": "inactive"}, {"smiles": "Nc1cccc(N)n1", "outcome": "inactive"}, {"smiles": "CC(C)(C)C1CCC(=O)CC1", "outcome": "inactive"}, {"smiles": "C=CC(=O)OCCCCCCOC(=O)C=C", "outcome": "inactive"}, {"smiles": "CC(C)(CO)C(O)C(=O)NCCCO", "note": "(stereo unspecified)", "outcome": "inactive"}, {"smiles": "CCOC(=O)/C=C\\C(=O)OCC", "outcome": "inactive"}, {"smiles": "CCCCNS(=O)(=O)c1ccccc1", "outcome": "inactive"}, {"smiles": "CCCC(CC)c1ccccc1", "note": "(stereo unspecified)", "outcome": "inactive"}, {"smiles": "CC(C)c1ccc(O)c(C(C)C)c1", "outcome": "inactive"}, {"smiles": "CC(C)COC(=O)CC(C(=O)OCC(C)C)S(=O)(=O)O", "note": "(stereo unspecified)", "outcome": "inactive"}, {"smiles": "CC(C)CCOCc1ccccc1", "outcome": "inactive"}, {"smiles": "C=CC(=O)OCC(C)OCC(C)OCC(C)OC(=O)C=C", "note": "(stereo unspecified)", "outcome": "inactive"}, {"smiles": "CCCCCCCCCCCC(=O)N(C)CC(=O)O", "outcome": "inactive"}, {"smiles": "CC=C(C)C(C)=O", "outcome": "inactive"}, {"smiles": "CC(C)CC(=O)OCc1ccccc1", "outcome": "inactive"}, {"smiles": "CCCCCCC=O", "outcome": "inactive"}, {"smiles": "O=C1CCCCCCCCCCC1", "outcome": "inactive"}, {"smiles": "C1CNCCN1", "outcome": "inactive"}, {"smiles": "O=C(O)CCC(=O)O", "outcome": "inactive"}, {"smiles": "COC(OC)(C(=O)c1ccccc1)c1ccccc1", "outcome": "inactive"}, {"smiles": "CCCCC1CCC(=O)O1", "note": "(stereo unspecified)", "outcome": "inactive"}, {"smiles": "CC(=O)c1ccc(S(=O)(=O)NC(=O)NC2CCCCC2)cc1", "outcome": "inactive"}, {"smiles": "C=C(C)C(=O)OCC(O)COc1ccc(C(C)(C)c2ccc(OCC(O)COC(=O)C(=C)C)cc2)cc1", "note": "(stereo unspecified)", "outcome": "inactive"}, {"smiles": "CC1CC(=O)CC(C)(C)C1", "note": "(stereo unspecified)", "outcome": "inactive"}, {"smiles": "[Cl][Sc]([Cl])[Cl]", "outcome": "inactive"}, {"smiles": "O=S(=O)(O)c1ccc(Nc2nc(Nc3ccc(C=Cc4ccc(Nc5nc(Nc6ccc(S(=O)(=O)O)cc6)nc(N(CCO)CCO)n5)cc4S(=O)(=O)O)c(S(=O)(=O)O)c3)nc(N(CCO)CCO)n2)cc1", "outcome": "inactive"}, {"smiles": "CC(CC=O)CC(C)(C)C", "note": "(stereo unspecified)", "outcome": "inactive"}, {"smiles": "C[Si]1(C)O[Si](C)(C)O[Si](C)(C)O[Si](C)(C)O[Si](C)(C)O1", "outcome": "inactive"}, {"smiles": "CCCCCCCCCCCC(=O)OCC", "outcome": "inactive"}, {"smiles": "C=C(C)C(=O)OCCOC(=O)C(=C)C", "outcome": "inactive"}, {"smiles": "CCC1COC(=O)O1", "note": "(stereo unspecified)", "outcome": "inactive"}, {"smiles": "CCCCOC(=O)C(C)CC", "note": "(stereo unspecified)", "outcome": "inactive"}]}, {"target": "CCAAT/enhancer-binding protein beta (Homo sapiens) (UniProt P17676)", "sequence (P17676 whole entry, looked up)": "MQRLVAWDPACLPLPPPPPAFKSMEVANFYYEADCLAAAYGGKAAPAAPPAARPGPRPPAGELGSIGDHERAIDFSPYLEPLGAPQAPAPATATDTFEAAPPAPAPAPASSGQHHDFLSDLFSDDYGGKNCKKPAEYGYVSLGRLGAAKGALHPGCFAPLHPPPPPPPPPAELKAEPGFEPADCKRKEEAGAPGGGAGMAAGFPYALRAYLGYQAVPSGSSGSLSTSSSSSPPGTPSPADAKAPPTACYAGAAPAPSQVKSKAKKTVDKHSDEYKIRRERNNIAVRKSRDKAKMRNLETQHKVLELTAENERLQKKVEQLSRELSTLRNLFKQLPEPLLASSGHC", "experiment": "ATG_C_EBP_CIS: Attagene CIS-FACTORIAL HepG2 Assay for human CCAAT/Enhancer Binding Protein (C/EBP) beta (AID 2282927)", "conditions": "HepG2 Attagene cis-factorial transcription factor reporter; actives raise or lower the signal", "summary_of_the_method": "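HepG2 transiently transfected with multiplexed reporter units under cis-regulatory promoters reporting endogenous C/EBPb activity. After 24 h exposure, reporter mRNA assayed by RT-PCR, fluorescent labelling, HpaI digestion and capillary electrophoresis; bidirectional fitting versus DMSO.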", "values": [{"smiles": "CC(C)(c1ccccc1)c1ccc(Nc2ccc(C(C)(C)c3ccccc3)cc2)cc1", "outcome": "inactive"}, {"smiles": "c1ccc2cnccc2c1", "outcome": "inactive"}, {"smiles": "CCC(C)N", "note": "(stereo unspecified)", "outcome": "inactive"}, {"smiles": "CCCCC(C=O)CC", "note": "(stereo unspecified)", "outcome": "inactive"}, {"smiles": "[Cl][Eu]([Cl])[Cl]", "outcome": "inactive"}, {"smiles": "O=C1CCCCC1C1CCCCC1", "note": "(stereo unspecified)", "outcome": "inactive"}, {"smiles": "Nc1cccc(N)n1", "outcome": "inactive"}, {"smiles": "CC(C)(C)C1CCC(=O)CC1", "outcome": "inactive"}, {"smiles": "C=CC(=O)OCCCCCCOC(=O)C=C", "outcome": "inactive"}, {"smiles": "CC(C)(CO)C(O)C(=O)NCCCO", "note": "(stereo unspecified)", "outcome": "inactive"}, {"smiles": "CCOC(=O)/C=C\\C(=O)OCC", "outcome": "inactive"}, {"smiles": "CCCCNS(=O)(=O)c1ccccc1", "outcome": "inactive"}, {"smiles": "CCCC(CC)c1ccccc1", "note": "(stereo unspecified)", "outcome": "inactive"}, {"smiles": "CC(C)c1ccc(O)c(C(C)C)c1", "outcome": "inactive"}, {"smiles": "CC(C)COC(=O)CC(C(=O)OCC(C)C)S(=O)(=O)O", "note": "(stereo unspecified)", "outcome": "inactive"}, {"smiles": "CC(C)CCOCc1ccccc1", "outcome": "inactive"}, {"smiles": "C=CC(=O)OCC(C)OCC(C)OCC(C)OC(=O)C=C", "note": "(stereo unspecified)", "outcome": "inactive"}, {"smiles": "CCCCCCCCCCCC(=O)N(C)CC(=O)O", "outcome": "inactive"}, {"smiles": "CC=C(C)C(C)=O", "outcome": "inactive"}, {"smiles": "CC(C)CC(=O)OCc1ccccc1", "outcome": "inactive"}, {"smiles": "CCCCCCC=O", "outcome": "inactive"}, {"smiles": "O=C1CCCCCCCCCCC1", "outcome": "inactive"}, {"smiles": "C1CNCCN1", "outcome": "inactive"}, {"smiles": "O=C(O)CCC(=O)O", "outcome": "inactive"}, {"smiles": "COC(OC)(C(=O)c1ccccc1)c1ccccc1", "outcome": "inactive"}, {"smiles": "CCCCC1CCC(=O)O1", "note": "(stereo unspecified)", "outcome": "inactive"}, {"smiles": "CC(=O)c1ccc(S(=O)(=O)NC(=O)NC2CCCCC2)cc1", "outcome": "inactive"}, {"smiles": "C=C(C)C(=O)OCC(O)COc1ccc(C(C)(C)c2ccc(OCC(O)COC(=O)C(=C)C)cc2)cc1", "note": "(stereo unspecified)", "outcome": "inactive"}, {"smiles": "CC1CC(=O)CC(C)(C)C1", "note": "(stereo unspecified)", "outcome": "inactive"}, {"smiles": "[Cl][Sc]([Cl])[Cl]", "outcome": "inactive"}, {"smiles": "O=S(=O)(O)c1ccc(Nc2nc(Nc3ccc(C=Cc4ccc(Nc5nc(Nc6ccc(S(=O)(=O)O)cc6)nc(N(CCO)CCO)n5)cc4S(=O)(=O)O)c(S(=O)(=O)O)c3)nc(N(CCO)CCO)n2)cc1", "outcome": "inactive"}, {"smiles": "CC(CC=O)CC(C)(C)C", "note": "(stereo unspecified)", "outcome": "inactive"}, {"smiles": "C[Si]1(C)O[Si](C)(C)O[Si](C)(C)O[Si](C)(C)O[Si](C)(C)O1", "outcome": "inactive"}, {"smiles": "CCCCCCCCCCCC(=O)OCC", "outcome": "inactive"}, {"smiles": "C=C(C)C(=O)OCCOC(=O)C(=C)C", "outcome": "inactive"}, {"smiles": "CCC1COC(=O)O1", "note": "(stereo unspecified)", "outcome": "inactive"}, {"smiles": "CCCCOC(=O)C(C)CC", "note": "(stereo unspecified)", "outcome": "inactive"}]}, {"tested_on": "not listed separately", "experiment": "ATG_CMV_CIS: Attagene CIS-FACTORIAL HepG2 Assay for human CMV (Internal Marker) (AID 2282928);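 note: endpoint acts as a background internal control marker rather than a target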", "conditions": "HepG2 CMV promoter reporter, transcription factor profiling; actives raise or lower the signal", "summary_of_the_method": "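Bidirectional fits against DMSO are applied to reporter mRNA, read by RT-PCR with capillary electrophoresis, from HepG2 cells exposed 24 h. The endpoint serves as an internal CMV background marker within the cis-factorial reporter panel.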", "values": [{"smiles": "CC(C)(c1ccccc1)c1ccc(Nc2ccc(C(C)(C)c3ccccc3)cc2)cc1", "outcome": "inactive"}, {"smiles": "c1ccc2cnccc2c1", "outcome": "inactive"}, {"smiles": "CCC(C)N", "note": "(stereo unspecified)", "outcome": "inactive"}, {"smiles": "CCCCC(C=O)CC", "note": "(stereo unspecified)", "outcome": "inactive"}, {"smiles": "[Cl][Eu]([Cl])[Cl]", "outcome": "inactive"}, {"smiles": "O=C1CCCCC1C1CCCCC1", "note": "(stereo unspecified)", "outcome": "inactive"}, {"smiles": "Nc1cccc(N)n1", "outcome": "inactive"}, {"smiles": "CC(C)(C)C1CCC(=O)CC1", "outcome": "inactive"}, {"smiles": "C=CC(=O)OCCCCCCOC(=O)C=C", "AC50": "56.6 µM (active)"}, {"smiles": "CC(C)(CO)C(O)C(=O)NCCCO", "note": "(stereo unspecified)", "outcome": "inactive"}, {"smiles": "CCOC(=O)/C=C\\C(=O)OCC", "outcome": "inactive"}, {"smiles": "CCCCNS(=O)(=O)c1ccccc1", "outcome": "inactive"}, {"smiles": "CCCC(CC)c1ccccc1", "note": "(stereo unspecified)", "AC50": "153 µM (active)"}, {"smiles": "CC(C)c1ccc(O)c(C(C)C)c1", "outcome": "inactive"}, {"smiles": "CC(C)COC(=O)CC(C(=O)OCC(C)C)S(=O)(=O)O", "note": "(stereo unspecified)", "outcome": "inactive"}, {"smiles": "CC(C)CCOCc1ccccc1", "outcome": "inactive"}, {"smiles": "C=CC(=O)OCC(C)OCC(C)OCC(C)OC(=O)C=C", "note": "(stereo unspecified)", "AC50": "77.1 µM (active)"}, {"smiles": "CCCCCCCCCCCC(=O)N(C)CC(=O)O", "AC50": "97.5 µM (active)"}, {"smiles": "CC=C(C)C(C)=O", "outcome": "inactive"}, {"smiles": "CC(C)CC(=O)OCc1ccccc1", "outcome": "inactive"}, {"smiles": "CCCCCCC=O", "outcome": "inactive"}, {"smiles": "O=C1CCCCCCCCCCC1", "outcome": "inactive"}, {"smiles": "C1CNCCN1", "outcome": "inactive"}, {"smiles": "O=C(O)CCC(=O)O", "outcome": "inactive"}, {"smiles": "COC(OC)(C(=O)c1ccccc1)c1ccccc1", "outcome": "inactive"}, {"smiles": "CCCCC1CCC(=O)O1", "note": "(stereo unspecified)", "outcome": "inactive"}, {"smiles": "CC(=O)c1ccc(S(=O)(=O)NC(=O)NC2CCCCC2)cc1", "outcome": "inactive"}, {"smiles": "C=C(C)C(=O)OCC(O)COc1ccc(C(C)(C)c2ccc(OCC(O)COC(=O)C(=C)C)cc2)cc1", "note": "(stereo unspecified)", "outcome": "inactive"}, {"smiles": "CC1CC(=O)CC(C)(C)C1", "note": "(stereo unspecified)", "outcome": "inactive"}, {"smiles": "[Cl][Sc]([Cl])[Cl]", "outcome": "inactive"}, {"smiles": "O=S(=O)(O)c1ccc(Nc2nc(Nc3ccc(C=Cc4ccc(Nc5nc(Nc6ccc(S(=O)(=O)O)cc6)nc(N(CCO)CCO)n5)cc4S(=O)(=O)O)c(S(=O)(=O)O)c3)nc(N(CCO)CCO)n2)cc1", "outcome": "inactive"}, {"smiles": "CC(CC=O)CC(C)(C)C", "note": "(stereo unspecified)", "outcome": "inactive"}, {"smiles": "C[Si]1(C)O[Si](C)(C)O[Si](C)(C)O[Si](C)(C)O[Si](C)(C)O1", "outcome": "inactive"}, {"smiles": "CCCCCCCCCCCC(=O)OCC", "outcome": "inactive"}, {"smiles": "C=C(C)C(=O)OCCOC(=O)C(=C)C", "outcome": "inactive"}, {"smiles": "CCC1COC(=O)O1", "note": "(stereo unspecified)", "outcome": "inactive"}, {"smiles": "CCCCOC(=O)C(C)CC", "note": "(stereo unspecified)", "outcome": "inactive"}]}]}
